The record followed here is ChEMBL document CHEMBL3988442, “University of Dundee, Small-Polar-MMV Screening Library” (2021).

In all, about 48,000 compounds went through this assay and about 13,000 (27%) showed an effect of 50% or more. This is one part of the list.

In this assay the test system is Wolbachia pipientis. The experiment in a line: Anti-Wolbachia Cell-Based Screen. Format: functional. Conditions: 5 µM. Also on record: scale not given: in the data most compounds retested in dose-response had high values.
As for `COc1ccc(CN2CCN(CC3CC3)[C@@H]3CS(=O)(=O)C[C@@H]32)cc1O`, the “Percent Effect” value came out at 13.23%.

As for `Cc1ccc(NC2CCCN(CCc3ccccc3)C2)nn1` (configuration not stated), the “Percent Effect” value came to 81.81%.

As to `CCNC(=O)COc1ccc(C(=O)NC(C)CCc2ccco2)cc1` (configuration not stated), the “Percent Effect” value is 6.867%.

In the case of `CCCNC(=O)CCc1ccnc2ccccc12`, the “Percent Effect” value is listed as -4.736%.

With `O=S(=O)(Nc1cnc(N2CCCC2)nc1)c1ccc(OC(F)(F)F)cc1`, the “Percent Effect” value came out at 113.1%.

`COc1cccc(OCC2CCCN(C(=O)CCCn3cccn3)C2)c1` (configuration not stated): the “Percent Effect” value is -37.97%.

Turning to `Cc1ccc(N2CC[C@H]3C[C@H](C(=O)NCc4ccco4)O[C@H]3C2)nn1.O=C(O)C(F)(F)F`, the “Percent Effect” value is listed as 108.4%.

As to `CC(C)(O)CCc1cccc(C(=O)NCCC2CCOC2)c1` (configuration not stated), the “Percent Effect” value was -27.94%.

For `O=C(c1ccc(=O)[nH]n1)N1CCCC1CCc1ccccc1` (configuration not stated), the “Percent Effect” value is -7.859%.

As for `CCOCC1CN(C(=O)c2ccoc2C)Cc2cnn(C)c21` (configuration not stated), the “Percent Effect” value is 98.5%.

For `CCCS(=O)(=O)N1CC[C@@H]2[C@@H]1CC(=O)N2Cc1csc(C)n1`, the “Percent Effect” value was determined as 71.41%.

In the case of `Nc1cc(C(=O)N2CCCC3(C=Cc4ccccc4O3)CC2)ccn1` (configuration not stated), the “Percent Effect” value came to -15.12%.

Consider `Cc1cccc(CN2CCCCC2c2n[nH]cc2-c2cc(C)no2)c1.Cl` (configuration not stated), for which the “Percent Effect” value was 91.3%.

As for `CCC(CC)C(=O)NS(=O)(=O)CCc1ccccc1`, the “Percent Effect” value came out at -5.917%.

In the case of `N#Cc1cccc(CS(=O)(=O)NCC(O)Cc2ccccc2)c1` (configuration not stated), the “Percent Effect” value amounted to -5.845%.

On to `O=C(CC1CCCO1)Nc1ccn(Cc2cccc3cccnc23)n1` (configuration not stated), for which the “Percent Effect” value is -4.253%.

For `CSc1ccc(CNC(=O)NCC(O)c2cccc(F)c2)cc1` (configuration not stated), the “Percent Effect” value came out at 106.1%.

Regarding `COC(=O)c1cc(NC2CCN(CC(F)(F)F)C2=O)ccc1C` (configuration not stated), the “Percent Effect” value is reported as 1.107%.

Take `Cc1nc2c(c(NC(C)C)n1)CCN(C(=O)CCO)CC2`: the “Percent Effect” value worked out at 103%.

On to `COC(C(=O)NC1CCN(S(C)(=O)=O)CC1)c1ccccc1` (configuration not stated), for which the “Percent Effect” value is 12.34%.

For `CC1CCN(C(=O)CN2CCC(c3n[nH]c(C4CC4)n3)CC2)CC1`, the “Percent Effect” value is given as -23.79%.

Consider `COc1ccc(C(=O)N(c2ccc(OC)c(F)c2)C(C)C)cn1`, for which the “Percent Effect” value is 3.547%.

As for `COc1cccc(CN2CCc3nc(C(N)=O)sc3CC2)c1.O=C(O)C(F)(F)F`, the “Percent Effect” value is given as 8.884%.

On to `N#Cc1cc(F)ccc1NCc1ccc(Cn2cncn2)cc1`, for which the “Percent Effect” value came out at 1.669%.

Turning to `Cc1cnc(N2CCC3(CCN(Cc4csc(C)n4)C3=O)C2)nc1.O=C(O)C(F)(F)F` (configuration not stated), the “Percent Effect” value is given as 101.3%.

As to `CCC(CC)(CNC(=O)OC(C)(C)C)NC(=O)C1CCCO1` (configuration not stated), the “Percent Effect” value is recorded as -2.751%.

As to `Cc1cccc(OCC(=O)N(Cc2ccncc2)C2CC2)c1`, the “Percent Effect” value amounted to -0.008091%.

Turning to `CC(C)n1cc(C(=O)NCCCn2ccnc2)c2n[nH]c(=O)c-2c1`, the “Percent Effect” value is on record as 123.9%.

As for `CN1C[C@@H](n2cnc(-c3ccccc3)c2-c2ccccn2)C[C@H]1C(=O)O`, the “Percent Effect” value was -24.01%.

Consider `O=C(NCc1ccccn1)N(Cc1ccc(F)cc1F)C1CC1`, for which the “Percent Effect” value is -2.472%.

Consider `CN(CCc1ccccc1)c1cnn(CC(=O)N2CCOCC2)c(=O)c1`, for which the “Percent Effect” value turned out to be 17.19%.

Take `COCc1ccc(C(=O)N2CCCN(Cc3ccc(F)cc3)CC2)s1`: the “Percent Effect” value stood at 2.247%.

In the case of `CC(C)n1ccnc1CN1CCCN(C(=O)c2cccnc2O)CC1`, the “Percent Effect” value came out at 3.954%.

In the case of `COCCN(C)C[C@@H]1CN(Cc2ccnc3ccccc23)C[C@@H]1CO`, the “Percent Effect” value is recorded as 90.52%.

In the case of `CCc1nccn1C1CCCN(C(=O)c2cnc3onc(C)c3c2)C1` (configuration not stated), the “Percent Effect” value came to -19.2%.

Turning to `Cc1nn(C)c2nc(N3CCNC(=O)C3Cc3ccccc3)sc12` (configuration not stated), the “Percent Effect” value was 4.207%.

In the case of `Cc1ccnc(NS(=O)(=O)c2cc(C(N)=O)n(C)c2)c1`, the “Percent Effect” value is listed as 8.268%.

Regarding `O=C(NC1CCCN(CCc2ccccc2)C1)c1cnccn1` (configuration not stated), the “Percent Effect” value is 115.1%.

On to `N#CC1(NC(=O)c2nccc3ccccc23)CCC2(CC1)OCCO2`, for which the “Percent Effect” value is on record as 0.4939%.

For the molecule `Cc1ccsc1[C@@H]1CCN(C(=O)c2ccc(-c3cc[nH]n3)cc2)C[C@H]1O`, the “Percent Effect” value is recorded as -2.8%.

`Cc1noc([C@@]23CCO[C@@H]2CCN(C(=O)CN(C)C)C3)n1`: the “Percent Effect” value is on record as 5.284%.

Turning to `CNC(=O)NC(=O)C(C)Nc1ccccc1OCCOC` (configuration not stated), the “Percent Effect” value is on record as -4.777%.

For the molecule `CCc1nnc2n1CCN(C(=O)c1cnn(C)c1C1CC1)C2`, the “Percent Effect” value is 0.7265%.

Regarding `CCc1nc(CC(=O)NC(C#N)CC)cs1` (configuration not stated), the “Percent Effect” value was -7.062%.

Turning to `CC(=O)N1CCCN(C(=O)c2csc(-c3ccc(C)cc3C)n2)CC1`, the “Percent Effect” value is -4.506%.

With `CS(=O)(=O)NC[C@]12COC[C@H]1CN(Cc1ccc3c(c1)OCO3)C2.O=C(O)C(F)(F)F`, the “Percent Effect” value is reported as 100.7%.

Turning to `COc1cccc(CN(C)C(=O)CCC(=O)c2ccc(Cl)cc2)c1OC`, the “Percent Effect” value is given as -4.229%.

Regarding `COCCNC(=O)NCc1ccc(OC(C)C)c(F)c1`, the “Percent Effect” value is listed as 2.22%.

For the molecule `Cn1cc(C(C)(O)CNC(=O)c2ccc(Br)s2)cn1` (configuration not stated), the “Percent Effect” value is on record as 0.7525%.

As for `Cc1ccc(C(=O)N2C[C@@H]3CC[C@H](C2)N(Cc2ccccc2)C3)cn1`, the “Percent Effect” value amounted to 101.3%.

Take `COc1c(C2CCCN2C(=O)c2csc(C3CC3)n2)c(C)nn1C` (configuration not stated): the “Percent Effect” value was 61.26%.

Regarding `CN(C)C(=O)CC1CCOc2ccccc21` (configuration not stated), the “Percent Effect” value was -4.71%.
